# Laboratory results: PubChem BioAssay AID1851 (National Center for Advancing Translational Sciences (NCATS), 2009)
# “And” between values parts separate entries of the source, which are not always exact repeats. Equal entries are not always repeated. The campaign covered roughly 16,000 compounds. About 4,000 (25%) were called active. Inconclusive results (about 26%) are left out. Not all results are given here. Values without a mark were called inactive. Calls follow the shape of the dose curve; as a rule, active = well fitted curve in the direction sought with a large enough effect; inconclusive = small, poorly fitted or top-dose-only effect, or effect the other way; inactive = no such curve, though single readings can be large or run the other way.
# Biological target: Cytochrome P450 2C9 (Homo sapiens) (UniProt P11712)
# Test: Cytochrome panel assay with activity outcomes
# Conditions: recombinant CYP, pro-luciferin dealkylation, luminescence, p450-cyp2c9; series mostly up to 57.1 µM
# % is scaled to controls: 0 for no effect and ±100 for the full control effect.
# Sequence of Cytochrome P450 2C9 (Homo sapiens) (P11712 whole entry, looked up): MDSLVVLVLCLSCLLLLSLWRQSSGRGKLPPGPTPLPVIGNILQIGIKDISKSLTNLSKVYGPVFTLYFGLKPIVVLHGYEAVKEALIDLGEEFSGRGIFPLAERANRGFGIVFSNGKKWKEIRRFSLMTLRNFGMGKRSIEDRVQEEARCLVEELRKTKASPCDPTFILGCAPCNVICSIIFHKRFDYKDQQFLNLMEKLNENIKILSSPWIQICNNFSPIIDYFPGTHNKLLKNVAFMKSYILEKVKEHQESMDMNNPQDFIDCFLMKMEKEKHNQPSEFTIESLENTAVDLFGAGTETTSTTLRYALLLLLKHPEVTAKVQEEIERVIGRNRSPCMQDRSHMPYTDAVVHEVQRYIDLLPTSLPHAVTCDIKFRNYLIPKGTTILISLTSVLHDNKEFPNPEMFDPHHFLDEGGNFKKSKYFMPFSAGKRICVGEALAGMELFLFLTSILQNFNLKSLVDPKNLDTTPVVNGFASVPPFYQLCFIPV
Structure (SMILES),AC50,"activity, negative = inhibition"
Cc1cc(Cl)ccc1NC(=O)CN1CCC(C(O)(c2ccccc2)c2ccccc2)CC1,7.08 µM (active),
CN1CCCC[C@@H]1CCN1CCCCC1,,-2.28% [at 11.4 µM]
O=C(c1csnn1)N1CCC2(CCCN(c3ccc(-c4ccccc4)cc3)C2)CC1,inactive,
O=C(c1cnc(-c2ccccc2)s1)c1ccc(Cl)cc1Cl,20 µM (active),
CCOC(=O)c1c(C)nc2c(c1-c1ccc(OC)cc1)C(=O)CC(C)(C)C2,15.8 µM (active),
N/C(CC(=O)Nc1cc(C(F)(F)F)ccc1Cl)=N\O,,11.2% [at 11.4 µM]
O=C(O)[C@@H]1[C@H](C(=O)O)[C@H]2C(=O)C=C[C@H]1N2Cc1ccccc1,,4.11% [at 11.4 µM]
CCCCN1C(=O)C(NC(=O)C2CC2)(C(F)(F)F)C2=C1CC(C)(C)CC2=O (stereo not given),6.31 µM (active),
Cc1ccc(-n2cnc(=O)c3cccnc32)cc1,inactive,
COc1cccc(-c2[nH]nc3c2C(c2ccsc2)C(C#N)=C(N)O3)c1 (stereo not given),2.51 µM (active),
O=S(=O)(c1ccccc1)N1CCC2(CC1)CN(c1ccccn1)C2,inactive,
C[C@@](N)(Cc1ccc(O)cc1)C(=O)O,inactive,
Cc1noc(C)c1COc1cccc(C(=O)OCC(=O)N2CC(=O)Nc3ccccc32)c1,3.55 µM (active),
O=C1[C@@H]2[C@H]3[C@H](O)[C@H](O)C/C(=N/OC[C@@H](O)COCc4ccco4)[C@H]3CC[C@H]2C(=O)N1c1ccc(F)cc1F,,-12.6% [at 11.4 µM]
CCOC(=O)C1=C(N)n2c(s/c(=C\c3ccco3)c2=O)=C(C(=O)OCC)C1c1ccco1 (stereo not given),1.26 µM (active),
C1COC(NC(C2CC2)C2CC2)=N1,inactive,
S=C(S)NCCN1CCNCC1,,-16.5% [at 11.4 µM]
COc1ccccc1OCc1ccc(C(=O)N(C)C)o1,inactive,
COc1cccc(-c2nc(NCc3cnc(C)cn3)c3ccccc3n2)c1,,0.563% [at 2.29 µM]
COc1ccc(CNc2cc(-c3ccccc3CN(C)C)ncn2)c(OC)c1,,4.22% [at 2.29 µM]
O=[N+]([O-])c1ccc(Nc2nc3ccccc3s2)cc1,1.26 µM (active),
CC(=O)[C@@H]1CC[C@@H]2[C@@H]3C[C@H](C)C4=CC(=O)CC[C@@]4(C)[C@H]3[C@H](O)C[C@]21C,0.398 µM (active),
COc1ccc([N+](=O)[O-])cc1NC(=S)NC(NC(=O)Cc1ccc(OC)c(OC)c1)C(Cl)(Cl)Cl (stereo not given),1.26 µM (active),

Structure (SMILES),AC50,"activity, negative = inhibition"
O=c1cnc2cnc(Nc3ccccc3)nc2n1C[C@H]1CCCO1,inactive,
COc1ccc(CN(CCC#N)C(=S)NC(=O)c2ccccc2)cc1,0.631 µM (active),
CN1CCN(c2ncc3nc(-c4ccc(Cl)cc4)c(=O)n(C4CC4)c3n2)CC1,inactive,
Oc1c(Cl)cc(C(c2cc(Cl)c(O)c(Cl)c2)C(c2cc(Cl)c(O)c(Cl)c2)c2cc(Cl)c(O)c(Cl)c2)cc1Cl,0.1 µM (active),
COCCn1c(=O)c(CCc2ccccc2)nc2cnc(Oc3ccc(OC)cc3)nc21,10 µM (active),
CC(C)(C)c1ccc(NS(=O)(=O)c2ccc(N)cc2)cc1,,-10.7% [at 11.4 µM]
CC(C)(C)C(=O)[C@H]([C@@H](c1ccccc1)N1CCOCC1)N1CCOCC1,,3.46% [at 11.4 µM]
C#CCCCO/N=C1/C[C@@H](O)[C@@H](O)[C@@H]2[C@@H]3C(=O)N([C@@H](C)c4ccccc4)C(=O)[C@H]3CC[C@H]12,,-17.4% [at 11.4 µM]
O=C(COc1ccc(/C=N/NC(=O)c2ccccc2)cc1)Nc1ccc([N+](=O)[O-])cc1,inactive,
CN(C)CC(O)COc1cccc(OCC(O)CN(C)C)c1 (stereo not given),inactive,
NC(=O)C[C@H](N)C(N)=O,,-1.03% [at 11.4 µM]
CON(C)C(=O)c1nnc2c3ccccc3n(S(=O)(=O)c3ccc(C)cc3)c2n1,,12.1% [at 11.4 µM] and -11.7% [at 11.4 µM]
COC(=O)C1(C)C=C2C(=C(c3ccccc3)C(=O)C2C)CN1 (stereo not given),10 µM (active),
C[n+]1ccc(/C=C/c2ccc(Br)cc2)cc1,inactive,
O=C(NCCCN1CCC(Cc2ccccc2)CC1)C1CCN(S(=O)(=O)N2CCOCC2)CC1,inactive,
NC1(C(=O)O)CC(C(=O)O)C1 (stereo not given),inactive,
C[N+]1(C)CCc2cc3c(cc2[C@@H]1[C@@H]1C(=O)Oc2c1ccc1c2OCO1)OCO3,inactive,
CN1CCN(c2nc(-c3ccccc3)cc(C(F)(F)F)n2)CC1,inactive,
COC(=O)Nc1ccc2[nH]cc(CCNC(C)=O)c2c1,inactive,
O=C(c1ccncc1)N1CCC2(CC1)CN(c1ncccn1)C2,inactive,
O=C1c2ccccc2-c2ccc(NC(=O)[C@H]3CCCC[C@@H]3C(=O)O)cc21,,-10.8% [at 11.4 µM]
Nc1nonc1-c1noc(CCCN2C(=O)c3ccccc3C2=O)n1,inactive,
CCOc1cc(C2CC(=O)c3c(ccc4ccccc34)N2)ccc1O (stereo not given),3.16 µM (active),

Structure (SMILES),AC50,"activity, negative = inhibition"
OC[C@@H]1NC[C@@H](O)[C@@H](O)[C@H]1O,inactive,
O=C1C2C3C=CC(C3)C2C(=O)N1/N=C/c1cn(Cc2ccc(F)cc2)c2ccccc12 (stereo not given),inactive,
Cc1cc(C)n(-c2ccc(C(=O)Nc3cc(C(F)(F)F)ccc3N3CCOCC3)cc2)n1,0.0794 µM (active),
CCCn1nnnc1NC(=O)COc1ccc(Cl)cc1C,10 µM (active),
COc1ccc(NC(=O)CSc2nc(-c3ccc(C)cc3)cc(C(F)(F)F)c2C#N)cc1,0.794 µM (active),
Cc1cc(-c2ccc(/C=N/n3cnnc3)o2)c([N+](=O)[O-])cc1C,2.51 µM (active),
CC[C@H]1C(=O)OC[C@H]1Cc1cncn1C,inactive,
CCc1cc2c(=O)c(-c3nc4ccccc4n3C)c(C)oc2c(CN(CC)CC)c1O,14.1 µM (active),
COc1ccc(Cn2nnnc2C(c2ccccc2Cl)N2CCC(C(N)=O)CC2)cc1 (stereo not given),15.8 µM (active),
N[C@H](C(=O)N[C@@H]1C(=O)N2C(C(=O)O)=C(Cl)CS[C@@H]12)c1ccccc1,,-11.3% [at 25.6 µM]
COc1ccc(/C=N\NC(=O)O)cc1,,-7.71% [at 11.4 µM]
Cc1nn(Cc2ccc(Cl)cc2)c(C)c1NC(=O)Cn1nc([N+](=O)[O-])c(Cl)c1C,inactive,
Nc1cccc(OCc2nc(N)nc(N)c2-c2ccc(Cl)cc2)c1,,-4.32% [at 11.4 µM]
N#CCCn1c(=O)c(-c2cccc(C#N)c2)nc2cnc(N3CCOCC3)nc21,inactive,
O=C(O)C[C@@H](C(=O)O)C1c2ccccc2-c2ccccc21,,-12.1% [at 11.4 µM]
Cc1ccc(C)c(N2CCN(C(=O)c3ccc4nc(-c5ccco5)c(-c5ccco5)nc4c3)CC2)c1,7.08 µM (active),
O=C(NC(=S)Nc1ccc2c(c1)OCO2)c1ccccc1,3.98 µM (active),
C/C(=N\NC(=S)Nc1cccc(C)c1)c1ccccc1,6.31 µM (active),
CN1CCC(N(C)C(=O)CCc2nc3ccccc3c(=O)[nH]2)CC1,inactive,
COC(=O)/C(=C\C(=O)c1ccccc1)Nc1cccc(C(F)(F)F)c1,15.8 µM (active),
Nc1nc(N)nc(CC(=O)O)n1,,-0.0515% [at 11.4 µM]
O=C(NCCCN1CCN(c2ccccc2F)CC1)C1CCC(=O)N1C1CCCCC1 (stereo not given),inactive,
O=C(O)C1=CCCNC1,inactive,

Structure (SMILES),AC50,"activity, negative = inhibition"
COc1ccc(NC(=O)N2CC3(CCN(S(C)(=O)=O)CC3)C2)cc1,inactive,
CC(C)CCNc1ncnc2[nH]ncc12,,6.22% [at 11.4 µM]
COc1ccc(S(=O)(=O)Nc2ccc(S(=O)(=O)N3CCCCC3)cc2)cc1C,0.355 µM (active),
COc1ccc(CNCCC(c2ccc(OC(C)C)cc2)C(C)C)cc1OC (stereo not given),inactive,
CN(C)C(=O)c1ccc(-c2cncnc2Nc2ccccc2)cc1,,-3.51% [at 2.29 µM]
CCOC(=O)N/N=C1/C[C@@H](O)[C@@H](O)[C@@H]2[C@@H]3C(=O)N(CC)C(=O)[C@H]3CC[C@@H]12,,9.77% [at 11.4 µM]
CO[C@@H]1COC(=O)[C@H]2CCCN2C(=O)[C@@H](C)COC(=O)C/C=C\[C@H]1C,,14.2% [at 11.4 µM]
CC1CCC(C(=O)NC(C(=O)N2CCC(N3CCCCC3)CC2)C(C)C)CC1 (stereo not given),inactive,
COc1cccc(Cn2c(=O)c(-c3ccc(Cl)cc3)nc3cnc(N4CCNCC4)nc32)c1,12.6 µM (active),
Cc1onc(-c2ccccc2Cl)c1C(=O)Nc1nnc(Cc2ccc(Cl)cc2)s1,1.26 µM (active),
COc1ccccc1CN1CCCC2(CCN(C(=O)c3cnccn3)CC2)C1,inactive,
COCCCNC(=O)CN(c1ccc(OC)cc1)S(=O)(=O)c1ccc(NC(C)=O)cc1,11.2 µM (active),
CC[n+]1c(/C=C/Nc2ccccc2)oc2ccccc21,inactive,
COc1ccc(Oc2ncc3nc(-c4cccs4)c(=O)n(-c4ccccc4)c3n2)cc1,inactive,
CCn1c(=O)cc(OCC(=O)Nc2cccnc2)c2ccccc21,15.8 µM (active),
OCCN1CCOCCOCCN(CCO)CCN(CCO)CC1,inactive,
CCOC(=O)N1CCC(NC(=O)c2cc(S(=O)(=O)N3CCCC3)cn2C)CC1,7.08 µM (active),
N=c1c(C(=O)NC2CCCC2)cc2c(=O)n3ccccc3nc2n1C1CCCC1,inactive,
Cc1ccccc1-c1ccc2ncnc(N3CCN(C)CC3)c2c1,,20.6% [at 2.29 µM]
COc1cc(C)cc(OC)c1/C=C\C(=O)O,,-15.8% [at 11.4 µM]
O=C(Nc1c2c(nn1-c1ccc(F)cc1)CS(=O)(=O)C2)C12CC3CC(CC(C3)C1)C2,inactive,
